Screening data (PubChem)
In the library only some 8% were active in any assay of this set; here they are far more common.
HT1080-NT tox – kills 2HG-producing HT-1080-NT fibrosarcoma cells | HT-1080-NT fibrosarcoma viability, CellTiter-Glo ATP luminescence, 48 h | Potency, µM (doses to about 46.1 µM), hits mostly cytotoxic | 360,000 tested, 1.6% active | AID 686970;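 note: NT is the 2HG producing partner of a matched IDH1 knockdown line; nearly all actives have a fitted effect of over 55% in size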
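Read-out is CellTiter-Glo luminescence after 10 minutes at room temperature, following 48 hours' compound treatment of HT-1080-NT cells (750 cells/well, RPMI, 5% FBS, 37 degrees C).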
HT1080 IDH1KD tx – HT-1080 IDH1 knockdown cell toxicity (counter line). HT-1080 IDH1 knockdown viability, ATP luminescence, 48 h. Potency, µM (highest dose often 46.1 µM), most hits filed as cytotoxic. 360,000 tested, 2% active
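CellTiter-Glo luminescence after 48 h compound exposure at 37 degrees C of IDH1-knockdown HT-1080 cells in 5% FBS RPMI. %Activity scaled between DMSO wells and cell-free media wells, with curves fitted and assigned curve classes.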
KB-3-1 cytotox – kills parental KB-3-1 adenocarcinoma cells; KB-3-1 viability, CellTiter-Glo ATP luminescence, 72 h; AID 1347075; Potency, µM (top dose mostly 46.1 µM), most hits filed as cytotoxic; 400,000 tested, 1.4% active; note: nearly all actives have a fitted effect of over 60% in size
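Cytotoxicity in the drug-sensitive parental line KB-3-1 was scored as loss of CellTiter-Glo luminescence following 72 h incubation with compound. Values come from curve fitting of normalized concentration-response data.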
MCF10A rereplic – induces DNA re-replication in MCF 10a normal breast cells; MCF 10A DNA re-replication, Hoechst nuclear intensity, 48 h; Potency, µM (top dose mostly 46.1 µM), most hits filed as activators; 350,000 tested, 2.9% active; note: nearly all actives have a fitted effect of over 50% in size
KB-V1 cytotox – kills drug-selected multidrug resistant KB-V1 cells | KB-V1 MDR cells viability, CellTiter-Glo, 72 h | Potency, µM (doses to about 46.1 µM), most hits filed as cytotoxic | 400,000 tested, 3.4% active | AID 1347076; note: nearly all actives have a fitted effect of over 60% in size
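KB-V1, DMEM (no phenol red) + 10% FBS; cpd pin-transferred, titration series; 72 h, 37 degrees C; CellTiter-Glo, luminescence. Data normalized, curve-fit.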
SW480 rerep – induces DNA re-replication in SW480 colon adenocarcinoma cells; SW480 DNA re-replication, Hoechst DNA content imaging, 48 h; Potency, µM (top dose mostly 46.1 µM), hits mostly activators; 340,000 tested, 1.8% active; AID 624297; note: nearly all actives have a fitted effect of over 55% in size
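Hoechst fluorescence of nuclei (405 nm excitation, 500-530 nm emission) measured by plate-scanning imager after 48 hr compound exposure at 37 C; re-replication scored as increased number of nuclei with elevated intensity.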
Numbers stand for hits; n = inactive; u = inconclusive; x = no result shown; ! = a repeat was not active; [ ] = another dose, or the depositor's remark. Calls come from the whole dose curve; as a rule, active = well fitted curve in the direction sought with a large enough effect; inconclusive = small, poorly fitted or top-dose-only effect, or another doubt; inactive = no such curve, though single readings can be large; an effect the other way counts as inactive or inconclusive.

SMILES | HT1080-NT tox | HT1080 IDH1KD tx | KB-3-1 cytotox | MCF10A rereplic | KB-V1 cytotox | SW480 rerep
CCN1CCCC1CN(Cc1cc2ccc(C)cc2[nH]c1=O)C(=S)Nc1cccc(OC)c1 (centres undefined) | u | 18µM | n | n | n | u
O=C(c1cccnc1)N1CCN(C/C=C/c2ccccc2)CC1 | n | n | n | n | n | n
CCN(CC)S(=O)(=O)c1cc(NC(=O)c2ccccc2OCc2c(C)noc2C)ccc1C | n | n | n | n | 7.3µM | n
Cc1ccc(-c2nc(N)sc2-c2ccccc2)cc1C | n | n | n | 8.2µM | u | n
CN(C(=O)CSC1=NCCS1)c1ccccc1 | n | n | n | n | n | n
CN(C)S(=O)(=O)c1ccc2c(c1)N(CC(=O)N1CCC(C(N)=O)CC1)CCS2 | x | x | n | x | n | x
Cc1ccc(CNC(=O)c2cnc(N3CCCCC3)c3ccccc23)cc1 | x | x | n | x | n | x
Cc1cc(C)cc(NC(=O)CCn2c(=O)c3cccn3c3ccccc32)c1 | n | u | 9.2µM | 8.2µM | u | n
O=S(=O)(Nc1ccc(C(O)(C(F)(F)F)C(F)(F)F)cc1)c1ccc(Cl)c2nonc12 | 20.6µM | 14.6µM | u | x | u | x
Cc1cccc(N2CCN(C(c3ccccc3)c3nnc(-c4ccccc4Cl)o3)CC2)c1C (centres undefined) | x | x | n | x | n | x
COc1ccc(NC(=O)c2cnc3sc(N4CCOCC4)nn3c2=O)c(OC)c1 | x | x | n | x | u | x
CCOc1ccc(-c2cc3c(=O)n(CC(=O)NCc4ccc(F)cc4)ccn3n2)cc1 | x | x | n | x | n | x
Cc1cc(C)c2c(N)c(-c3nc4ccccc4[nH]3)sc2n1 | n | n | n | u | n | n[9.22 µM]
Cc1ccc(S(=O)(=O)Nc2ccc(Cl)cc2)cc1NC(=O)c1cc2c(s1)CCCC2 | u | u | n | u | 14.6µM | n
C=C[C@@H]1c2cc(C)ccc2N(S(=O)(=O)c2ccc(C)cc2)[C@H](c2ccc(OC(C)=O)cc2)C1(C#N)C#N | 7.3µM | 6.5µM | 6.5µM! | 3.3µM | 7.3µM | n
Cc1cc(-c2cc(-c3ccccc3)on2)nc(NCC2CC2)n1 | n | n | n | 18µM | u | n
CCOC(=O)c1c(C)oc2ccc(OCc3cc(C(=O)OC)oc3C)cc12 | n | u | n | 6.51µM | n | n
CC1CCC(C(C)C)C(OCC(O)CN2CCOCC2)C1 (centres undefined) | n | n | u | n | n | n
Cn1c(C(=O)NCCC2=CCCCC2)cc2c(=O)n3ccccc3nc21 | u | n | n | n | n | n
COc1ccccc1CN(Cc1nc2ccccc2c(=O)[nH]1)S(=O)(=O)c1ccc2ccccc2c1 | u | 6.3µM | n | n | 13µM | u
Cc1cccc(CSc2ccc3nnc(CCNS(=O)(=O)c4ccccc4)n3n2)c1 | x | x | n | x | n | x
Cc1cccc(N=C2NN=C(c3ccc4c(c3)OCCO4)CS2)c1 | u | u | n | u | n | u
O=C(Nc1cc(F)ccc1F)c1ccc2c(c1)nnn2C1CCCC1 | x | x | n | x | n | x
COc1cc(NS(=O)(=O)c2ccc(C)c(C)c2)c(OC)cc1Cl | n | n | u | u | 18µM | n
Cc1ccc2c(c1)N(CC(=O)N1CCCc3ccccc31)C(=O)CO2 | n | n | n | n | 11.6µM | n
SMILES | HT1080-NT tox | HT1080 IDH1KD tx | KB-3-1 cytotox | MCF10A rereplic | KB-V1 cytotox | SW480 rerep
COc1cc(OC)cc(C(=O)N2CC(=O)Nc3ccccc32)c1 | u | u | u | 1.5µM | 2.3µM | 3.3µM
COc1cc(/C=N/O)cc(Br)c1OCc1ccc(Cl)cc1 | u | u | n | 18µM | n | u
CCc1ccccc1NC(=O)c1ccc(Cn2nc(N3CCN(c4ccccc4)CC3)ccc2=O)o1 | x | x | n | x | n | x
Cc1ccc(-c2nc3c4ccccc4n(CC(=O)N4CCN(c5ccc(F)cc5)CC4)c(=O)n3n2)cc1 | x | x | n | x | u | x
c1ccc(CSc2ccc(-c3ccc4c(c3)OCO4)nn2)cc1 | n | n | 16µM | u | n | n
O=C(/C=C/c1ccc(F)cc1)Nc1nc2ccccc2[nH]1 | x | x | x | n | x | n
Cc1ccccc1C(=O)NC1(C(F)(F)F)C(=O)Nc2c1c(=O)[nH]c(=O)n2-c1ccc(F)cc1 (centres undefined) | x | x | n | x | n | x
COc1cc2c(-c3ccc(O)cc3)nc3c(c(C)nn3-c3ccccc3)c2cc1OC | n | n | u | 14.6µM | 3.66µM | u
CCOC(=O)c1cc2sccc2n1CCCN1C(=O)c2ccccc2C1=O | n | n | n | 21µM | u | n
O=[N+]([O-])c1cc(/C=N/n2c(-c3ccncc3)n[nH]c2=S)ccc1Cl | n | n | n | u | n | u
Cc1nn(-c2ccc(F)cc2)c(Cl)c1/C=C(\CCC(=O)O)c1nc2ccccc2s1 | n | n | n | 18µM | n | n
O=C(Nc1cccc(Cl)c1N1CCCC1)c1ccc(Br)o1 | n | n | n | u | u | n
O=C(Cc1ccc2c(c1)OCCO2)N1CCN(S(=O)(=O)c2cccc(Cl)c2Cl)CC1 | n | n | n | n | 23µM | n
Cc1ccccc1OCC(=O)NNC(=S)NC(=O)c1ccccc1[N+](=O)[O-] | n | u | u | n | u | n
CCc1ccc(-n2nc3ccc(NC(=O)c4ccc(C#N)cc4F)cc3n2)cc1 | x | x | n | x | n | x
O=C(CCn1c(=O)c2ccccc2n(CC(=O)Nc2cccc(F)c2)c1=O)NCCc1ccccc1 | x | x | n | x | n | x
CCC1Oc2ccc(C)cc2N(Cc2cccc(C)c2)C1=O (centres undefined) | n | n | n | 12µM | n | n
N#Cc1c(-c2ccccc2)c(-c2ccccc2)nn(CC(=O)NNC(=O)Nc2ccccc2)c1=O | 2.31µM | 3.26µM | 5.8µM | 0.651µM | n | 2.91µM
CCOC(=O)CN(C(=O)CNC(=O)c1cccs1)C(C(=O)NC1CCCCC1)c1cccs1 (centres undefined) | n | n | n | n | 21µM | n
C(=C\c1ccc2ccccc2n1)/c1ccccc1 | u | u | u | n | n | u
CCOC(=O)/C=C/C(=O)N1CCN(C(=O)/C=C/C(=O)OCC)CC1 | n | n | n | 15µM | n | u
Cc1ccc(C(=O)COC(=O)c2ccc3c(c2)C(=O)N(c2cccc4ncccc24)C3=O)cc1C | n | n | n | 16.4µM | n | n
COc1cccc(NC(=O)Cn2c(=O)n(-c3cccc(OC)c3)c(=O)c3c4c(sc32)CCCC4)c1 | x | x | n | x | n | x
COc1ccc(CNC(=O)Cn2c(=O)oc3cc(S(=O)(=O)N4CCCCCC4)ccc32)cc1 | x | x | n | x | u | x
